Drawing on PubChem BioAssay (NCI), this text covers growth for 39 compounds.

This is part of a sample that, as a whole, favours compounds with a hit. Of some 83,000 tested, about 20% had one in any assay.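 How to read the values: 0–100, growth inhibition (40 = 60% inhibited); 0, no net growth; -100 to 0, cell death (-40 = 40% of starting cells died; -100 = all dead).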 Values without a mark were called inactive. Activity calls are given as the source filed them. The calls were made as follows: active = growth percent below 10; inactive = the rest.

The test system of this experiment is T-47D breast. Put plainly: NCI-60 one-dose screen, 48 h (100 = growth as untreated, 0 = no growth, -100 = all killed). The note with it: 10 µM unless noted.
On to `CCSc1nnc(Nc2ccc(C(C)C)cc2)s1`, for which the growth is 78.7%.

Consider `O=C(Cc1c(F)cccc1Cl)Nc1ccc(S(=O)(=O)Nc2ncccn2)cc1`, for which the growth was 102%.

`CC1(C)OC2COC3(C(=O)O)OC(C)(C)OC3C2O1` (centres undefined): the growth was 90.2%.

As to `COc1cc(-n2nc(C(=O)Nc3ccc(C(=O)O)cc3)nc2-c2ccccc2)cc(OC)c1OC`, the growth was 79%.

With `CN1CCN(CCCOc2ccc3nc(Nc4ccc(C(F)(F)F)c(Cl)c4)ccc3c2)CC1`, the growth is 39.9%.

Consider `COc1ccc(S(=O)(=O)NCCNc2nccc(-c3c(-c4ccccc4)nc4sccn34)n2)cc1`, for which the growth is 10.9%.

Consider `O=c1[nH]c(-c2cn(-c3ccc(Cl)cc3)nn2)nc2ccccc12`, for which the growth is 54.4%.

As for `COc1ccc(S(=O)(=O)Nc2cc(/C=C\c3cc(OC)c(OC)c(OC)c3)cc(OC)c2OC)cc1OC`, the growth was 43.8%.

Regarding `COc1ccc(-c2nc3sccn3c2-c2ccnc(NCCNS(=O)(=O)c3ccc(C(F)(F)F)cc3)n2)cc1`, the growth was -11.8% (active).

As for `CCN(CC)CCSc1c2ccc(Cl)cc2nc2ccc(OC)cc12`, the growth was -39.9% (active).

Turning to `COc1ncc(-c2ccc3ncnc(Nc4cccc(Cl)c4)c3c2)cc1NS(=O)(=O)CCN1CCOCC1`, the growth is -10.6% (active).

For `O=c1[nH]c(CN2CCN(c3ccccc3F)CC2)nc2sc3c(c12)CCC3`, the growth is 99.1%.

`O=C(Nc1cccc(Cl)c1)c1cc([N+](=O)[O-])ccc1O`: the growth is 41.9%.

For `Cc1cc(N/C=c2\sc3ncnn3c2=O)no1`, the growth is 96.1%.

For `c1ccc2c(c1)Oc1ccccc1C2C1c2ccccc2Oc2ccccc21`, the growth is 81.4%.

`CC(C)CCN(CCCNc1c2c(nc3ccccc13)CCCC2)CCC(C)C`: the growth was 98.8%.

For the compound `COc1cc(/C=C/C(=O)c2ccccc2O)ccc1OCCCOc1cc2c(cc1OC)C(=O)N1CCC[C@H]1C=N2`, the growth is 21.8%.

For the compound `O=C1NC(Cc2c[nH]c3ccccc23)C(=O)N1Cc1ccc(Cl)cc1` (centres undefined), the growth was 94.3%.

With `COc1ccc(C2CC(c3cccs3)=NN2c2ccc(S(=O)(=O)NC(=O)NCc3cccc(OC)c3)cc2)cc1` (centres undefined), the growth was 85.7%.

`CCOC(=O)C1=C(CSC(=S)N(C2CCCCC2)C2CCCCC2)N(C)C(=O)NC1c1ccccc1` (centres undefined): the growth was 50.2%.

Consider `COc1cccc2nc(Nc3ccc(NC(=O)c4ccc5ncccc5c4)cc3)ccc12`, for which the growth was 68%.

As for `Cc1cc(NC(=O)COC(=O)c2sc3cc(F)ccc3c2Cl)no1`, the growth is 102%.

Take `CC/C=C\C[C@H](O)C/C=C1/C(=O)C(Cl)=C[C@@H]1C/C=C\CCCC(=O)O`: the growth is 56.9%.

With `O=Nc1c(-c2c(O)[nH]c3ccc([N+](=O)[O-])cc23)[nH]c2ccc(O)cc12`, the growth is 16.8%.

For `O=C(Nc1ccc(F)cc1)c1cc([N+](=O)[O-])ccc1O`, the growth was 56%.

For the compound `Cc1ccc(S(=O)(=O)OCC(=O)Nc2ccc(C(=O)O)c(O)c2)cc1`, the growth is 106%.

Consider `Cc1cc(C)c(NC(=O)c2sc3nc4c(cc3c2N)CN(Cc2ccccc2)CC4)c(C)c1`, for which the growth is 27.4%.

For the compound `COc1ccc(-c2nnc(COc3ccc(NS(=O)(=O)c4ccc(OC)cc4)cc3F)o2)cc1`, the growth was 31.6%.

In the case of `Cc1ccc2nc(-c3c(CCCO)noc3N)[nH]c(=O)c2c1`, the growth was 107%.

In the case of `O=[N+]([O-])c1ccc(S(=O)(=O)N2CCN(c3ccnc4cc(Cl)ccc34)CC2)c([N+](=O)[O-])c1`, the growth is 60.3%.

`CCN(Cc1ccc(CN(CC)C(=O)C(Cl)(Cl)Cl)cc1)C(=O)C(Cl)(Cl)Cl`: the growth was 78.2%.

`COc1ccc(Cn2cc(COc3cc(/C=C/C(=O)c4cc(OC)c(OC)c(OC)c4)ccc3OC)nn2)cc1`: the growth was 65.4%.

As for `N#CC1=C(N)n2nc(-c3ccncc3)nc2NC1c1cccc2ccccc12` (centres undefined), the growth was 66.2%.

Consider `COc1ccc(/C=C/C(=O)c2ccc(B(O)O)cc2)cc1O`, for which the growth is 79.2%.

For the compound `Nc1nc(-c2ccccc2)cs1`, the growth is 96.7%.

Consider `NS(=O)(=O)c1ccc(NCC(=O)Nc2ccc(-c3nc4ccccc4s3)cc2)cc1`, for which the growth is 46.4%.

On to `COc1cc(Br)c(OC)cc1Br`, for which the growth was 82%.

For the compound `COc1cc(NS(C)(=O)=O)ccc1Nc1c2ccc([N+](=O)[O-])cc2nc2c(C)cccc12`, the growth is 1.78% (active).

On to `O=C(Nc1ccc(I)cc1)c1cccc([N+](=O)[O-])c1O`, for which the growth is 9.64% (active).
